This is an account of results in PubChem BioAssay (EPA / NIEHS).

A word on the AC50: it is the concentration giving half of the maximal activity seen.

A short description of experiment [1]: Tanguay_ZF_120hpf_CFIN_legacy: (Legacy) Oregon State University Tanguay Lab 120 Hour Post-fertilization zebrafish Assay for Caudal Fin Malformation (AID 2283649). An outline of the steps:
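Embryos were collected from Tropical 5D wild-type adults and dechorionated at 4 hpf. At 6 hpf each was exposed, one per well, at 0.64% DMSO and 28C. At 120 hpf fin morphology was scored; dead embryos were excluded.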

A short description of experiment [2]: Tanguay_ZF_120hpf_PIG_legacy: (Legacy) Oregon State University Tanguay Lab 120 Hour Post-fertilization zebrafish Assay for Pigmentation Malformation (AID 2283650). An outline of the steps: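 Dechorionated Tropical 5D wild-type embryos, one per well from 6 hpf, statically exposed at 28C in the dark until 120 hpf, 0.64% DMSO final. Pigmentation scored present/absent by brightfield microscopy; dead embryos not scored; fitted versus DMSO.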

The nature of experiment [3]: Tanguay_ZF_120hpf_CIRC_legacy: (Legacy) Oregon State University Tanguay Lab 120 Hour Post-fertilization zebrafish Assay for Circulatory Malformation (AID 2283651). An outline of the steps:
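Read-out: presence or absence of circulatory malformation at 120 hpf, scored by brightfield microscopy, fitted in the gain-of-signal direction against DMSO baseline. Wild-type 5D larvae were exposed from 6 hpf after enzymatic chorion removal.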

Experiment [4] is described as follows: Tanguay_ZF_120hpf_SWIM_legacy: (Legacy) Oregon State University Tanguay Lab 120 Hour Post-fertilization zebrafish Assay for Swim Bladder Malformation (AID 2283654).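 Further: swim bladder malformation in each larva scored yes or no under brightfield.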 An outline of the steps:
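Dechorionated wild-type Tropical 5D zebrafish embryos, one per well from 6 hpf, were statically exposed at 28C until 120 hpf in 0.64% DMSO. Swim bladder malformation scored as present/absent by brightfield microscopy; not scored in dead larvae.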

Experiment [5] is described as follows: Tanguay_ZF_120hpf_TRUN_legacy: (Legacy) Oregon State University Tanguay Lab 120 Hour Post-fertilization zebrafish Assay for Truncated Body (AID 2283655). An outline of the steps:
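5D wild-type larvae; pronase dechorionation; static exposure 6→120 hpf, 28C; DMSO 0.64% final; 5uM trimethyltin chloride positive control. Readout: presence/absence of truncated body, analyzed relative to DMSO.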

The nature of experiment [6]: Tanguay_ZF_120hpf_NC_legacy: (Legacy) Oregon State University Tanguay Lab 120 Hour Post-fertilization zebrafish Assay for Notochord and Tail Malformation (AID 2283656). An outline of the steps: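 Dechorionated Tropical 5D wild-type zebrafish embryos, one per well from 6 hpf, statically exposed to 120 hpf at 28C in 0.64% DMSO final. Notochord distortion scored present/absent by brightfield; dead embryos excluded.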

A short description of experiment [7]: Tanguay_ZF_120hpf_TR_legacy: (Legacy) Oregon State University Tanguay Lab 120 Hour Post-fertilization zebrafish Assay for Touch Response (AID 2283667). An outline of the steps:
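Tropical 5D wild-type zebrafish embryos statically exposed to 120 hpf at 28°C, sealed and dark-covered, 0.64% DMSO final; touch response scored as present/absent by brightfield microscopy at 120 hpf. Trimethyltin chloride 5 uM positive control; dead embryos not scored.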

A short description of experiment [8]: CCTE_Padilla_ZF_144hpf_TERATOSCORE: (Legacy) CCTE's 144 Hour Post-fertilization zebrafish Assay Teratoscore, Padilla Lab (AID 2283679; active means hit-call score of the fitted dose curve at least 0.9, where 1 is the maximum; inactive means score below 0.9;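 on AC50: zebrafish embryos with chorions exposed by immersion from 6-8 hpf to 5 dpf with daily renewal; teratogenicity score from eye scoring of death hatching and malformations at 144 hpf; higher score means more developmental defects relative to DMSO baseline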). An outline of the steps:
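Larvae scored by eye at 144 hpf for death, hatching and malformations after a day in clean Hanks'. Before that, daily-renewed exposure at 80 uM (0.4% DMSO, 26C) from roughly 6-8 hpf through 5 dpf, 4 embryos per chemical.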

A short description of experiment [9]: CEETOX_H295R_MTT_cell_viability: Viability Assessment in the CeeTox HT-H295R MTT Assay (AID 2283718; active means hit-call score of the fitted dose curve at least 0.9, where 1 is the maximum; inactive means score below 0.9). An outline of the steps: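 Human H295R adrenal cells, prestimulated 48 h with 10 uM forskolin, were exposed 48 h to chemicals in 0.1% DMSO. Viability was measured in the same wells by MTT (0.5 mg/ml, 4 h, 37 C), absorbance 570/650 nm, as percent of controls.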

Experiment [10] can be described thus: Tanguay_ZF_120hpf_ActivityScore_legacy: (Legacy) Oregon State University Tanguay Lab 120 Hour Post-fertilization zebrafish Assay Score for Activity (AID 2283742). An outline of the steps:
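Dechorionated Tropical 5D embryos, one per well from 6 hpf, statically exposed to 120 hpf at 28 °C in 0.64% DMSO. Mortality and malformations scored binary by brightfield microscopy; activity score combines 18 endpoints, fitted positively versus DMSO.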

Read-out in experiment [11]: kallikrein-3 (KLK3), KLK3 (gene 354)
Put plainly: LTEA_HepaRG_KLK3: Life Technologies and Expression Analysis (LTEA) Assay for kallikrein-3 (KLK3) using HepaRG (AID 2283652; active means hit-call score of the fitted dose curve at least 0.9, where 1 is the maximum; inactive means score below 0.9). The settings on record: mRNA level, 48 h; actives raise or lower the signal. An outline of the steps:
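Differentiated human HepaRG cells in serum-free induction medium exposed 48 h in duplicate, eight-point half-log series from 100 uM in 0.5% DMSO. KLK3 mRNA by qRT-PCR, normalised to ACTB, GAPDH, POLR2A; bidirectional fit versus DMSO.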

Read-out in experiment [12]: solute carrier (SLC22A6), SLC22A6 (gene 9356)
In words: LTEA_HepaRG_SLC22A6: Life Technologies and Expression Analysis (LTEA) Assay for solute carrier (SLC22A6) using HepaRG (AID 2283653; active means hit-call score of the fitted dose curve at least 0.9, where 1 is the maximum; inactive means score below 0.9). The note with it: mRNA level, 48 h; actives raise or lower the signal. An outline of the steps:
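This endpoint tracks SLC22A6 mRNA induction or suppression in human HepaRG cultures after 48 h dosing, concentrations reaching 100 uM. Values derive from bidirectional fitting against DMSO controls.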

Read-out in experiment [13]: solute carrier (SLC10A1), SLC10A1 (gene 6554)
In words: LTEA_HepaRG_SLC10A1: Life Technologies and Expression Analysis (LTEA) Assay for solute carrier (SLC10A1) using HepaRG (AID 2283657; active means hit-call score of the fitted dose curve at least 0.9, where 1 is the maximum; inactive means score below 0.9). The settings on record: mRNA level, 48 h; actives raise or lower the signal. An outline of the steps:
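HepaRG cells (single lot) exposed 48 h in serum-free induction medium, 8-point half-log series from 100 uM top in 0.5% DMSO, duplicate. SLC10A1 mRNA by qRT-PCR normalised to ACTB, GAPDH, POLR2A; bidirectional fit versus DMSO.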

Read-out in experiment [14]: matrix metalloproteinase-1 (MMP1), MMP1 (gene 4312)
Put plainly: LTEA_HepaRG_MMP1: Life Technologies and Expression Analysis (LTEA) Assay for matrix metalloproteinase-1 (MMP1) using HepaRG (AID 2283658; active means hit-call score of the fitted dose curve at least 0.9, where 1 is the maximum; inactive means score below 0.9). The settings on record: mRNA level, 48 h; actives raise or lower the signal. An outline of the steps: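 Bidirectional concentration-response fitting relative to 0.5% DMSO gives the endpoint, derived from MMP1 mRNA levels (qRT-PCR) in human HepaRG cells treated 48 h with chemicals up to 100 uM.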

Read-out in experiment [15]: Cytochrome P450 (CYP24A1_1), CYP24A1 (gene 1591)
In words: LTEA_HepaRG_CYP24A1_1: Life Technologies and Expression Analysis (LTEA) Assay for Cytochrome P450 (CYP24A1_1) using HepaRG (AID 2283671; active means hit-call score of the fitted dose curve at least 0.9, where 1 is the maximum; inactive means score below 0.9). The settings on record: mRNA level, 48 h; actives raise or lower the signal. An outline of the steps: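 Differentiated human HepaRG cells in serum-free induction medium, exposed 48 h in duplicate to eight half-log concentrations from 100 uM top, 0.5% DMSO. Transcript measured by TaqMan qRT-PCR, normalised to ACTB, GAPDH, POLR2A; bidirectional fitting versus DMSO.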

Experiment [16] can be described thus: STM_H9_OrnithineISnorm_perc: Stemina devTOX quickPredict H9 human embryonic stem cell (hESC)-based Assay for Ornithine (ORN) Metabolite Biomarker, Normalized (AID 2283712; active means hit-call score of the fitted dose curve at least 0.9, where 1 is the maximum; inactive means score below 0.9;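 further: ornithine released into spent medium during last day measured by mass spectrometry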). An outline of the steps: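 H9 human embryonic stem cells kept pluripotent receive test chemical over 72 h, refreshed daily by media exchange. Media from the closing 24 h is deproteinized and analysed by UPLC-HRMS on an amide column; ornithine signal is scaled to labelled standard and vehicle.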

Experiment [17] in a line: STM_H9_OrnCyssISnorm_ratio: Stemina devTOX quickPredict H9 human embryonic stem cell (hESC)-based Assay for Ornithine (ORN):Cystine (CYSS) Ratio (AID 2283714). An outline of the steps: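 Undifferentiated H9 hESCs exposed 72 h, media and compound replaced every 24 h; final 24-h conditioned media deproteinized and analysed by UPLC-HRMS against C13 spike-ins. Value is the internal-standard-normalized ORN/CYSS ratio versus 0.1% DMSO.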

Experiment [18] concerns Thyroperoxidase (TPO), gene 54314. In words: CCTE_Simmons_AUR_rTPO: CCTE's Amplex UltraRed Assay for Thyroperoxidase (TPO) Inhibition, Simmons Lab (AID 2283662).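 On AC50: potency for loss of signal meaning inhibition of peroxidase activity.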 An outline of the steps: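 Cell-free peroxidase activity assay using rat thyroid gland microsomes with excess H2O2 (300 uM) and 25 uM Amplex UltraRed. Compounds tested from 5 nM to 87.5 uM; fluorescence measured after 30 min at 37C, analysed relative to DMSO baseline.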

A short description of experiment [19]: CCTE_Simmons_CellTiterGLO_HEK293T: Viability Assessment in CCTE's Assays for Thyroperoxidase (TPO) Inhibition, Simmons Lab (AID 2283665).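 On AC50: cells exposed to compound for 24 h before readout; actives reduce ATP signal below DMSO vehicle meaning cytotoxicity.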 An outline of the steps:
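HEK293T, 10 000 cells/well, DMEM + 1% FBS; 8-pt titration 5 nM–87.5 uM [final], 0.5% DMSO; 24 hr, 37C, 5% CO2; CellTiter-Glo luminescence; n=3 biological replicates.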
(In ATP-based viability assays light output follows the ATP content of the culture.)

Structures are written as SMILES. Several values for one entry are separate records, joined by “and”; a condition that tells them apart may be missing. Equal values may be shown once. Results filed as inconclusive are left out. The source holds several records for some structures; these can differ, active in one and inactive in another. Activity calls are given as the source filed them. How the source made its calls, unless noted: active means hit-call score of the fitted dose curve at least 0.9, where 1 is the maximum; inconclusive means response in the unintended direction; inactive means score below 0.9.

Consider `COc1cc(-c2ccc(N)c(OC)c2)ccc1N`, for which the outcome in experiment [1], in experiment [2], in experiment [3], in [5], in [6] and in experiment [7] was inactive. The molecule was called inactive in [9] and in experiment [10]. Besides, the AC50 in experiment [4] is 95.5 µM (active); in experiment [8] it was 52.6 µM (active) and 79.3 µM (active); in experiment [10], 3.57 µM (active).
Consider `O=c1[nH]c(=O)[nH]c(=O)[nH]1`, for which the molecule was called inactive in [2], in experiment [3], in experiment [5], in experiment [6], in [7] and in experiment [8]. The call in [10] was inactive.
`C=CC(=O)OCCCCCC(C)C`: the result in experiment [1], in experiment [3], in experiment [4], in experiment [5], in experiment [6] and in [7] was inactive. Besides, in experiment [10], the call was inactive.
Take `ClC1(Cl)C2(Cl)C3(Cl)C4(Cl)C(Cl)(Cl)C5(Cl)C3(Cl)C1(Cl)C5(Cl)C24Cl` (configuration not stated): the molecule was called inactive in [1], in experiment [2], in experiment [3], in [11], in [12] and in experiment [4]. In addition, the result in experiment [5], in experiment [6], in [14], in experiment [7], in [15] and in experiment [16] was inactive. In addition, the molecule was classed as inactive in experiment [10]. Moreover, the AC50 is 1.22 µM (active) in [13] and 0.346 µM (active) in experiment [17].
Regarding `CCC(=O)C(CC(C)N(C)C)(c1ccccc1)c1ccccc1` (configuration not stated), the outcome in [1], in experiment [2], in experiment [3], in experiment [4], in experiment [5] and in experiment [6] was inactive. In addition, the molecule was classed as inactive in experiment [10]. Moreover, the AC50 in [7] is 39 µM (active).
For the molecule `CCCCCCCCc1ccc(O)cc1`, the call in [1], in experiment [4], in experiment [5], in [6], in experiment [7] and in experiment [10] was inactive. Also, the results for the AC50 in experiment [18], in experiment [19] and in [8] were 6.82 µM (active), 22.6 µM (active) and 5.21 µM (active), respectively.
Take `CC(C)(C)c1cc(O)ccc1O`: the molecule was called inactive in experiment [1], in [3], in experiment [5], in [6], in experiment [19] and in experiment [7]. Besides, the outcome in [16] and in experiment [17] was inactive. The concentration at half-maximal activity (AC50) is 1.84 µM (active) [middle of 5 runs] in experiment [18]; 85.6 µM (active) and 25.9 µM (active) and 27.6 µM (active) in [19]; 14.4 µM (active) in experiment [8]; 16.8 µM (active) in [10].
On to `O=C(O)C(Cl)(Cl)Cl`, for which the call in experiment [1], in experiment [2], in experiment [3], in experiment [4], in [5] and in [6] was inactive. In addition, the molecule was called inactive in experiment [18], in experiment [19], in experiment [7], in [8], in experiment [16] and in experiment [10].
For the molecule `CC(C)(c1ccc(OCC2CO2)cc1)c1ccc(OCC2CO2)cc1` (configuration not stated), the outcome in experiment [17] was inactive.
